Measured values: PubChem BioAssay (NCATS)
Several values for one entry are separate records, joined by “and”; a condition that tells them apart may be missing. Identical values can stand only once. Records with an inconclusive call do not appear. Entries that show only a call come without a potency. Unmarked numbers belong to inactive results. Activity calls are given as the source filed them. The call rests on the fitted dose curve; in most records, active means well fitted curve in the direction sought with a large enough effect; inconclusive means small, poorly fitted or top-dose-only effect, or another doubt; inactive means no such curve, though single readings can be large; an effect the other way counts as inactive or inconclusive.

Legend:
[1] = target: Rap guanine nucleotide exchange factor 3 (Homo sapiens) (UniProt O95398); test: Confirmatory qHTS for agonist of cAMP-regulated guanine nucleotide exchange factor 3 (EPAC1) (AID 1645881); settings: EPAC1 Rap1B BODIPY-GDP exchange fluorescence; series mostly up to 154 µM;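 further: EPAC1 catalysed release of BODIPY-GDP from Rap1B seen as fluorescence loss; nearly all actives have a fitted effect of over 75% in size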
Chain of Rap guanine nucleotide exchange factor 3 (Homo sapiens) (O95398 whole entry, looked up): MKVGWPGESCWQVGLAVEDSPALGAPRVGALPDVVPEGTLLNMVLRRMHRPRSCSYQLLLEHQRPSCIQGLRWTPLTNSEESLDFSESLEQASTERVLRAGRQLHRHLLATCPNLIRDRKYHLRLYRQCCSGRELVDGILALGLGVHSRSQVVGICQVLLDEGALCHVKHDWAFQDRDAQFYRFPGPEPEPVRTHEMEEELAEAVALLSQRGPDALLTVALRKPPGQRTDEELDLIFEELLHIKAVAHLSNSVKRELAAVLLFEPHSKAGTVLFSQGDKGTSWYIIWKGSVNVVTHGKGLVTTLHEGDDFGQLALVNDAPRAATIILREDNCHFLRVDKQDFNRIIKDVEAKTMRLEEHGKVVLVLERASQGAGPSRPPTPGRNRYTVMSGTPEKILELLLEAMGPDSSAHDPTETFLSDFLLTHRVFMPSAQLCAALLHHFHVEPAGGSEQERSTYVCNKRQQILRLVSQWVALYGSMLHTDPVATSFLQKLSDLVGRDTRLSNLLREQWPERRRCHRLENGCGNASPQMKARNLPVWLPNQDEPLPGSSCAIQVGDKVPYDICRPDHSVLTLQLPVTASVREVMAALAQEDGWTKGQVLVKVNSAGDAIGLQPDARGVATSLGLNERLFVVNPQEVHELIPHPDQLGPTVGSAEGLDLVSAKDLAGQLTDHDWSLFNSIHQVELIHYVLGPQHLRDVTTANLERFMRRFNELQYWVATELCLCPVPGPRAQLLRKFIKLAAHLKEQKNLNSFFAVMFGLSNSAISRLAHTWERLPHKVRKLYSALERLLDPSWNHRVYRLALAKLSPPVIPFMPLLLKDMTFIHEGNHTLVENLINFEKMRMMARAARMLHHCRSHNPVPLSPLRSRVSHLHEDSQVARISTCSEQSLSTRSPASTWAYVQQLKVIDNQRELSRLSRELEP

[2] = target: Rap guanine nucleotide exchange factor 4 (Homo sapiens) (UniProt Q8WZA2); test: Confirmatory qHTS for agonist of cAMP-regulated guanine nucleotide exchange factor 4 (EPAC2) (AID 1645884); settings: EPAC2 GEF activity, Rap1B-BODIPY-GDP fluorescence; series mostly up to 154 µM;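 further: nucleotide exchange releases bodipy-GDP from Rap1 and this lowers its fluorescence; nearly all actives have a fitted effect of over 65% in size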
Chain of Rap guanine nucleotide exchange factor 4 (Homo sapiens) (Q8WZA2 whole entry, looked up): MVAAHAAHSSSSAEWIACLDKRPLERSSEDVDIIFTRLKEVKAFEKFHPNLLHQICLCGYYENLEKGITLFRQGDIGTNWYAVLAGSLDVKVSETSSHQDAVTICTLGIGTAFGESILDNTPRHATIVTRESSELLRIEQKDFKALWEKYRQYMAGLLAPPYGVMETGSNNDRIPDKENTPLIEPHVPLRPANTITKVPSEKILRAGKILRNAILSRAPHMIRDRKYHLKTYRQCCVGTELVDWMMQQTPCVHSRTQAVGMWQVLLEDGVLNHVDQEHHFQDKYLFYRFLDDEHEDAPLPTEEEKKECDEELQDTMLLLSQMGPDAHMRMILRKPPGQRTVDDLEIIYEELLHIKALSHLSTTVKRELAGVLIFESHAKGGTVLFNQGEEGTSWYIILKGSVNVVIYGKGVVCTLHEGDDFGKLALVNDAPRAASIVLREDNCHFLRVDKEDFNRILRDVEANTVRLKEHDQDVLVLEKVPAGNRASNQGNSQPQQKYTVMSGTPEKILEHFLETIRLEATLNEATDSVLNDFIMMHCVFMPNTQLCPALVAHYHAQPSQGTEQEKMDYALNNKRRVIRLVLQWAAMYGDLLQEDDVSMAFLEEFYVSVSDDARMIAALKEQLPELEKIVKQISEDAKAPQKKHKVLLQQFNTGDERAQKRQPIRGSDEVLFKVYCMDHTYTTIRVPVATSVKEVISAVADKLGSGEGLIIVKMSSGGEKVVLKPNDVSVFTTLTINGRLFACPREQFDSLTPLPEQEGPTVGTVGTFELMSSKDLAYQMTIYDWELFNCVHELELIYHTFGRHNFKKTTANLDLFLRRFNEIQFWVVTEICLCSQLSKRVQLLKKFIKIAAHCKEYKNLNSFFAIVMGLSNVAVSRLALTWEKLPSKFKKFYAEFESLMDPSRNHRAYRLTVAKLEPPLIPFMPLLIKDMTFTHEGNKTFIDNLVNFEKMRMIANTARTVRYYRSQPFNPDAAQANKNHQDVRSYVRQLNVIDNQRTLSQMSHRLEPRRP

[3] = target: Rap guanine nucleotide exchange factor 4 (Homo sapiens) (UniProt Q8WZA2); test: Confirmatory qHTS for antagonist of cAMP-regulated guanine nucleotide exchange factor 4 (EPAC2) (AID 1645885); settings: EPAC2 Rap1B-BODIPY-GDP exchange fluorescence, biochemical; series mostly up to 12.7 µM; further: nearly all actives have a fitted effect of over 25% in size; further: potency means the concentration at half of the fitted maximal effect
[4] = target: Rap guanine nucleotide exchange factor 3 (Homo sapiens) (UniProt O95398); test: Counterscreen qHTS for antagonist of cAMP-regulated guanine nucleotide exchange factor 3 (EPAC1) (AID 1645888); settings: Rap1B-BODIPY-GDP nucleotide exchange, fluorescence; series mostly up to 154 µM;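 further: fluorescence loss as bound BODIPY-GDP is released from Rap1B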
How it was run: (§1)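 Measured: fluorescence of BODIPY-GDP bound to Rap1B, which falls as exchange proceeds. Conditions include 50 uM competing GDP, 5 and 30 min reads, and a later cAMP challenge for antagonist detection.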

[5] = target: Rap guanine nucleotide exchange factor 3 (Homo sapiens) (UniProt O95398); test: Counterscreen qHTS for agonist of cAMP-regulated guanine nucleotide exchange factor 3 (EPAC1) (AID 1645889); settings: EPAC1 Rap1B-BODIPY-GDP exchange, fluorescence; series mostly up to 154 µM; further: nearly all actives have a fitted effect of over 40% in size; further: potency means the concentration at half of the fitted maximal effect
How it was run: as §1

| SMILES | Potency [1] | activation [2] | Potency [3] | activity change, negative = inhibition [4] | activation [5] | Potency [2] | Potency [4] | Potency [5] |
| --- | --- | --- | --- | --- | --- | --- | --- | --- |
| Cn1c(=O)c(C(=O)NNC(=O)c2ccccc2Br)c(O)c2ccccc21 | inactive | 2.84% [at 17.1 µM, percent relative to cAMP agonist control] | inactive | -5.21% [at 30.8 µM] | 8.96% [at 30.8 µM] |  |  |  |
| CC(=O)Nc1ccc(NC(=O)CNC(=O)COc2ccccc2)cc1 | inactive | 14.1% [at 17.1 µM, percent relative to cAMP agonist control] | inactive | 1.2% [at 30.8 µM] | -0.338% [at 30.8 µM] |  |  |  |
| CNc1ccc(/C=C/C(=O)c2ccc(C)cc2)cc1[N+](=O)[O-] | inactive | -1.81% [at 17.1 µM, percent relative to cAMP agonist control] | inactive | 16.3% [at 30.8 µM] | 21% [at 30.8 µM] |  |  |  |
| COc1ccc(S(=O)(=O)NC(=O)C2(C)CCN2C(=O)C2(c3ccccc3)CCCC2)cc1 (centres undefined) | inactive | -3.86% [at 17.1 µM, percent relative to cAMP agonist control] | inactive | -2.65% [at 30.8 µM] | -0.406% [at 30.8 µM] |  |  |  |
| Cc1ccc2nc3sc(C(=O)Nc4c(C)[nH]c(=O)[nH]c4=O)c(N)c3cc2c1 | inactive | 4.59% [at 17.1 µM, percent relative to cAMP agonist control] | inactive | 2.13% [at 30.8 µM] | 5.21% [at 30.8 µM] |  |  |  |
| O=C(N/N=C/c1ccc(O)c([N+](=O)[O-])c1)C1CC1(c1ccccc1)c1ccccc1 (centres undefined) | inactive | 2.95% [at 17.1 µM, percent relative to cAMP agonist control] | inactive | -23.6% [at 30.8 µM] | 11.6% [at 30.8 µM] |  |  |  |
| O=C(O)c1sccc1SCc1ccc(Cl)c(Cl)c1 | inactive |  | inactive |  |  | inactive | inactive | inactive |
| CCC(Oc1ccccc1)C(=O)Nc1ccccc1N1CCCC1 (centres undefined) | inactive |  | inactive |  |  | inactive | inactive | inactive |
| COc1cc(/C=C(\C#N)c2nc3ccc(C)cc3[nH]2)ccc1OCc1ccc(C)cc1 | inactive |  | inactive |  |  | inactive | inactive | inactive |
| CCOC(=O)C(NS(=O)(=O)c1ccc(C)cc1)(C(F)(F)F)P(=O)(OCC(C)C)OCC(C)C (centres undefined) | inactive |  | inactive |  |  | inactive | inactive | inactive |
| CSc1ccccc1NC(=O)CN1c2ccccc2CC1C (centres undefined) | inactive | 8.71% [at 17.1 µM, percent relative to cAMP agonist control] | inactive | -0.569% [at 30.8 µM] | 44.6% [at 30.8 µM] |  |  |  |
| Cc1cc2nc(-c3ccco3)c(Cc3cccc(F)c3)n2c(C)c1Br | inactive | 6.3% [at 17.1 µM, percent relative to cAMP agonist control] | inactive | -4.32% [at 30.8 µM] | 10.5% [at 30.8 µM] |  |  |  |
| CCOc1cccc(CNc2ccc(O)cc2)c1OCc1ccccc1Cl | inactive |  | inactive |  |  | inactive | inactive | 44.7 nM (active) and 79.4 µM (active) |
| CCCc1nc2c(=O)n(C)c(=O)nc-2n(C)n1 | inactive |  | inactive |  |  | inactive | inactive | inactive |
| O=C1C=C(NCc2ccccc2)c2ccccc2C1=O | inactive |  | 15.1 µM (active) |  |  | inactive | inactive | inactive |
| CCOC(=O)C1=CN(Cc2cccc(F)c2)S(=O)(=O)NC1c1ccc(Br)cc1F (centres undefined) | inactive |  | inactive |  |  | inactive | inactive |  |
| O=C1C=CC(c2ccccc2)(c2ccccc2)CC1 | inactive | 8.73% [at 17.1 µM, percent relative to cAMP agonist control] | inactive | -3.3% [at 30.8 µM] | 29.7% [at 30.8 µM] |  |  |  |
| O=C(NNc1c2ccccc2nc2ccccc12)c1ccccc1O | inactive |  | inactive |  |  | inactive | inactive | inactive |
| CCC(C)[C@H]1COCCS(=O)(=O)N1Cc1ccc(Cl)cc1Cl (some centres undefined) | inactive |  | inactive |  |  | inactive | inactive | inactive |
| COc1ccccc1C1CC(=O)Oc2cc(C)c(Cl)cc21 (centres undefined) | inactive |  | 9.53 µM (active) |  |  | inactive | inactive | inactive |
| CCc1noc(C)c1C(=O)N1CCCSC1=Nc1ccccc1Cl | inactive | 0.52% [at 17.1 µM, percent relative to cAMP agonist control] | inactive | -10.8% [at 30.8 µM] | -1.65% [at 30.8 µM] |  |  |  |
| CCn1c(C(=O)N2CCc3ccccc3C2)cc2sccc21 | inactive |  | 53.6 µM (active) |  |  | inactive | inactive | inactive |
| CCCCOc1cccc(C2C(C(=O)c3ccc(C)o3)=C(O)C(=O)N2c2nnc(C)s2)c1 (centres undefined) | inactive |  | inactive |  |  | inactive | inactive | inactive |
| O=C(Nc1cccc([N+](=O)[O-])c1)c1ccc2c(c1)C(=O)N(c1ccccn1)C2=O | inactive | 10.8% [at 17.1 µM, percent relative to cAMP agonist control] | inactive | -7.46% [at 30.8 µM] | 12.1% [at 30.8 µM] |  |  |  |
